Bioassay records: PubChem, National Center for Advancing Translational Sciences (NCATS)
Most compounds without a hit are left out; they make up all but 2.4% or so of the library.
FEN1 inh = inhibitors of human flap endonuclease 1; Recombinant FEN1 flap cleavage, fluorescence, 15 min; Potency, µM (titrated, usually from 114 µM), without a hit: top-dose activity change, negative = inhibition, actives largely listed as inhibitors; 0.35% of 390,000 active; also: % is scaled to controls: 0 for no effect and ±100 for the full control effect; nearly all actives have a fitted effect of over 65% in size
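FEN1 at 10 nM preincubated with compounds 15 min at room temperature, then flap DNA substrate added at 50 nM final. Signal read at 0 and 15 min; concentration-response fitted with four-parameter Hill equation.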
POLI inh = DNA polymerase iota (human) inhibition. Q9UNA4. Pol iota fluorescent replication assay, 10 min. Potency, µM (series often up to 115 µM), inactives show at the highest dose activity, negative = inhibition, actives largely listed as inhibitors. 1% of 390,000 active. AID 588590
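Pol iota at 10 nM preincubated 15 min with compounds at room temperature; reaction started with fluorescent substrate, 50 nM final. Fluorescence read kinetically at 0 and 10 min; buffer-only wells as negative control.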
Pol eta inh-1 = blocks human DNA polymerase eta activity. Q9Y253. recombinant Pol eta, fluorescent DNA replication assay. Potency, µM (titrated, usually from 114 µM), inactives show top-dose activity change, negative = inhibition, usual class: inhibitors. 1.2% of 390,000 active. AID 588591; also: % is scaled to controls: 0 for no effect and ±100 for the full control effect
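Pol eta (10 nM) was preincubated with compounds for 15 min at room temperature, after which fluorescent replication substrate (50 nM final) was added to start the reaction. Fluorescence was read kinetically at 0 and 10 min.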
Pol kappa inh-1 = blocks human DNA polymerase kappa activity; 0.53% of 400,000 active; AID 588579; Potency, µM (series often up to 107 µM), inactives show at the top dose activity, negative = inhibition, usual class: inhibitors; purified Pol kappa, fluorescent DNA synthesis assay, 10 min; also: % is scaled to controls: 0 for no effect and ±100 for the full control effect
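Pol kappa 10 nM + cpd, 15 min RT; start w/ substrate 50 nM final; fluorescence kinetic read, 0 and 10 min. Neg ctrl: buffer, no enzyme.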
WRN inhibitor = inhibitors of human WRN helicase; Q14191; WRN helicase unwinding, fluorescent forked duplex, kinetic; Potency, µM (series often up to 114 µM), without a hit: top-dose activity change, negative = inhibition, most hits filed as inhibitors; 0.46% of 360,000 active; AID 651768; also: % is scaled to controls: 0 for no effect and ±100 for the full control effect; nearly all actives have a fitted effect of over 55% in size
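WRN at 20 nM final preincubated with compound 15 min at room temperature; reaction started with 100 nM fluorophore/quencher forked duplex oligonucleotide and 2 mM ATP final. Unwinding followed kinetically by red fluorescence (ex 525, em 598 nm).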
Pol beta inh = blocks human DNA polymerase beta activity | P06746 | Pol beta primer extension/strand displacement, fluorescence kinetic | Potency, µM (titrated, usually from 114 µM), for inactives: at the top dose activity change, negative = inhibition, hits mostly inhibitors | 1.3% of 340,000 active | AID 485314; also: % is scaled to controls: 0 for no effect and ±100 for the full control effect
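Homogeneous kinetic assay of primer extension and strand displacement by 10 nM Pol beta, preincubated 15 min at room temperature with compound before 50 nM substrate (final) was added. Read at 0 and 10 min; four-parameter Hill fit.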
Pol iota confirm = Inhibitors of human DNA polymerase iota, confirmation. Potency, µM, actives largely listed as inhibitors. 77% of 1,500 active. shares compounds with Pol kappa inh-1. Pol iota primer extension, TAMRA/BHQ fluorescence
Pol kappa inh-2 = Pol kappa (human) inhibition, cherry-pick confirmation | shares compounds with Pol eta inh-1 | purified Pol-kappa, fluorescent strand-displacement substrate | Potency, µM, actives largely listed as inhibitors | 76% of 920 active
Pol eta inh-2 = confirmation of human DNA polymerase eta inhibitors; shares compounds with Pol eta inh-1; Pol eta primer extension, TAMRA/BHQ fluorescence, 10 min; Potency, µM, usual class: inhibitors; 64% of 2,600 active
* hit, by the source's call; [ ] = dose if it differs, or a comment. Calls follow the shape of the dose curve; as a rule, active = well fitted curve in the direction sought with a large enough effect; inconclusive = small, poorly fitted or top-dose-only effect, or another doubt; inactive = no such curve, though single readings can be large; an effect the other way counts as inactive or inconclusive. Potency is read from the fitted curve at half-maximal effect.

What do the screens show for `Cc1ccccc1N/N=C/c1sc(=O)n(Cc2cccc(C(=O)O)c2)c1Cl`?
FEN1 inh: 1%; POLI inh: inconclusive; Pol eta inh-1: inconclusive; Pol kappa inh-1: -42%; WRN inhibitor: inconclusive; Pol beta inh: inconclusive; Pol eta inh-2: inconclusive

How did Cn1ccsc1=NC(=O)c1ccc([N+](=O)[O-])o1 do in these assays?
FEN1 inh: -18%; POLI inh: 25µM*; Pol eta inh-1: 40µM*; Pol kappa inh-1: inconclusive; WRN inhibitor: inconclusive; Pol beta inh: 8%; Pol iota confirm: 34*; Pol eta inh-2: 43*

How did CCn1c(SCC(=O)NCc2cccs2)nnc1-c1cccs1 do in these assays?
FEN1 inh: 5%; POLI inh: 8%; Pol eta inh-1: -5%; Pol kappa inh-1: -5%; WRN inhibitor: -4%; Pol beta inh: -7%

What do the screens show for `COC/C=C/C1=CC2=CC(=O)C(C)(OC(=O)c3cnc4ccccc4n3)C(=O)C2=CN1c1ccc(OC)cc1` (centres undefined)?
FEN1 inh: -4%; POLI inh: inconclusive; Pol eta inh-1: inconclusive; Pol kappa inh-1: -7%; WRN inhibitor: 6%

Results for Cc1ccc(C(=O)O)cc1-c1ccc(C=C2C(=O)c3ccccc3C2=O)o1 ?
FEN1 inh: inconclusive; POLI inh: inconclusive; Pol eta inh-1: 7.9µM*; Pol kappa inh-1: 79µM*; WRN inhibitor: -33%[11.6 µM]; Pol beta inh: 32µM*; Pol iota confirm: 42*; Pol eta inh-2: 27*

How did COc1ccc(Cn2c(=O)c3oc4ccccc4c3n(CC(=O)Nc3cc(C)cc(C)c3)c2=O)cc1 do in these assays?
FEN1 inh: 13%; POLI inh: 8%; Pol eta inh-1: -16%; Pol kappa inh-1: -14%; Pol beta inh: -1%

How did O=c1cc(-c2ccccc2Cl)oc2c([N+](=O)[O-])ccc(O)c12 do in these assays?
Pol kappa inh-1: -7%

What do the screens show for `CCN(CCCNC(=O)c1cc2c(Cl)nc3ccccc3c2s1)Cc1ccccc1`?
FEN1 inh: inconclusive; POLI inh: 11%; Pol eta inh-1: -15%; Pol kappa inh-1: -3%; Pol beta inh: 0%

What do the screens show for `CC(C)(C)c1ccc(S(=O)(=O)c2cnc(SCC(=O)Nc3ccc(F)c(Cl)c3)[nH]c2=O)cc1`?
FEN1 inh: 50µM*; POLI inh: inconclusive; Pol eta inh-1: 28µM*; Pol kappa inh-1: inconclusive; Pol beta inh: 79µM*; Pol iota confirm: inconclusive; Pol eta inh-2: inconclusive

Results for O=C(CSc1ccsc1[N+](=O)[O-])NCc1ccco1 ?
FEN1 inh: -1%; POLI inh: inconclusive; Pol eta inh-1: 22µM*; Pol kappa inh-1: 79µM*; WRN inhibitor: -11%[11.6 µM]; Pol beta inh: inconclusive; Pol iota confirm: 67*; Pol kappa inh-2: 42*; Pol eta inh-2: 30*
